Experimental findings from PubChem BioAssay are described below.

In test [1] the test system is TRPC4 beta (transient receptor potential cation channel C4), mouse. Nature of the test: activators of mouse TRPC4 channel, confirmation, cell-based, Fluo4 calcium, HEK293 TRPC4beta/mu-opioid, duplicates, 10 µM (AID 2426;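 active = fluorescence ratio normalized to control raised more than 50% in primary screen plus both repeat runs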;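 as to activation: percent rise of integrated ratio over buffer wells lacking compound which define 0%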). To be noted: Fluo4 calcium fluorescence, at 10 µM; hits give high values.
Test [2] relates to transient receptor potential cation channel C4 beta (TRPC4), mouse. Nature of the test: activators of mouse TRPC4 channel, confirmation, cell-based, second round, Fluo4, HEK293 TRPC4beta/mu-opioid, 1 µM (AID 2461;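 active = primary screen active and over 50% activation in each of two duplicate runs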). To be noted: Fluo4 calcium fluorescence, at 1 µM; hits give high values.
The subject of test [3] is TRPC4 (transient receptor potential cation channel C4 beta), mouse. The experiment in a line: positive allosteric modulators of mouse TRPC4, confirmation, cell-based, second round, Fluo-4, HEK293 TRPC4beta/mu-opioid, 1 µM (AID 2554;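 active = primary screen hit whose fluorescence ratio, in both repeats, exceeds the weak agonist control mean by 3 SD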). Particulars: DAMGO EC20, Fluo-4 calcium flux, at 1 µM; hits give high values.
For test [4], the system named is TRPC4 beta (transient receptor potential cation channel C4), mouse. Nature of the test: positive allosteric modulators of mouse TRPC4, confirmation, cell-based, Fluo-4, HEK293 TRPC4beta/mu-opioid (AID 2555;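 active = primary screen hit whose calcium fluorescence ratio, in both repeats, exceeds the weak agonist control mean by 3 SD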). Particulars: DAMGO EC20, Fluo-4 calcium flux, at 10 µM; hits give high values. For orientation: Calcium flux is commonly read through the fluorescence of an indicator in the cells.

For test [5], the target named is Short transient receptor potential channel 4 (Mus musculus) (UniProt Q9QUQ5). The experiment in a line: inhibitors of mouse TRPC4 channel, confirmation, cell-based, Fluo4, HEK293 TRPC4beta/mu-opioid (AID 2636;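 active = calcium signal cut by more than 3 SD below the full-agonist control yet still positive, in both repeats and the earlier primary screen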). Particulars: DAMGO, Fluo4 calcium flux, at 10 µM; hits give high values.
Test [6] has the same target. Nature of the test: inhibitors of mouse TRPC4 channel, confirmation, cell-based, second round, Fluo4, HEK293 TRPC4beta/mu-opioid, 1 µM (AID 2637;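 active = calcium signal ratio cut to more than 3 SD under the fully stimulated control mean yet still positive, in both repeats and the primary screen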). To be noted: Fluo4 calcium flux, DAMGO, at 1 µM; hits give high values.
For test [7] the target is unchanged. The experiment in a line: mouse TRPC4 channel activators, dose response, cell-based, HEK293 TRPC4/mu-opioid, Fluo-4 calcium (AID 434937).
For test [8] the target is unchanged. The experiment in a line: TRPC4 positive allosteric modulators, dose response, cell-based, HEK293 TRPC4/mu-opioid, Fluo-4 calcium, EC20 DAMGO (AID 434941;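 active = earlier screen potentiator hit that boosts the TRPC4 ion channel at some dose, with a dose response; inactive = no potentiation, no dose response, or not a prior hit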;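 also: calcium entry triggered by an EC20 dose of DAMGO at the co-expressed mu-opioid receptor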).
The target is the same in test [9]. The experiment in a line: mouse TRPC4 channel inhibitors, dose response, cell-based, HEK293 TRPC4/mu-opioid, Fluo-4 calcium (AID 434942;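 active = primary screen inhibitor hit that blocks the TRPC4 channel at some tested dose, yielding a dose curve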).
Test [10] deals with Short transient receptor potential channel 6 (Mus musculus) (UniProt Q61143). Nature of the test: inhibition of mouse TRPC6 channel, confirmation, selectivity assay for TRPC4 inhibitor project, cell-based, HEK293, membrane potential dye, duplicate (AID 434948;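 active = active in primary screen and both duplicates, each dropping signal beyond three positive-control SD with fluorescence still positive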). To be noted: HEK293 TRPC6, membrane potential dye fluorescence, at 10 µM, stimulated with maximal-effect acetylcholine; hits give high values.

The target is the same in test [11]. The experiment in a line: activation of mouse TRPC6 channel, confirmation, selectivity assay for TRPC4 activator project, cell-based, HEK293, membrane potential dye, duplicate (AID 434950;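 active = membrane potential signal rise above negative control mean plus 3 SD in both duplicates, also active in the earlier TRPC4 screen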). To be noted: HEK293 TRPC6, membrane potential fluorescence, at 10 µM; hits give high values.
For test [12] the target is unchanged. The experiment in a line: TRPC6 potentiation by TRPC4 potentiator hits, confirmation, selectivity assay for TRPC4 potentiator project, HEK293 cells, membrane potential dye, duplicate (AID 434952;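 active = compound raising the membrane signal above positive-control mean plus 3 SD in both repeats, and a primary screen hit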). Particulars: HEK293 TRPC6, membrane potential dye fluorescence, at 10 µM, maximal acetylcholine added after compound; hits give high values.
The target in test [13] is Short transient receptor potential channel 4 (Mus musculus) (UniProt Q9QUQ5). The experiment in a line: calcium flux activators in TRPC4/5HT1a cells, counter-screen for TRPC4 activator project, cell-based, second counter screen, HEK293 TRPC4/5HT1a, Fluo-4 (AID 434977;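 active = calcium signal rise above buffer-control mean plus 5 SD in both duplicates, and also a hit in the primary screen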;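 as to activation: plate controls were assay buffer for no effect and maximal serotonin response for full effect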). To be noted: Fluo-4 calcium flux, at 10 µM; hits give high values.
Test [14] can be described thus: calcium flux inhibitors in TRPC4/5HT1a cells, confirmation, counter-screen for TRPC4 inhibitor project, cell-based, second counter screen, HEK293 TRPC4/5HT1a, Fluo-4 (AID 434978;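 active = primary screen active whose calcium signal fell more than 3 SD beyond the full-serotonin control mean in both duplicate plates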;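 also: serotonin given first at submaximal then at maximal dose after compound preincubation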). To be noted: Fluo-4 calcium flux, at 10 µM, serotonin added to trigger calcium flux; hits give high values.
Test [15] deals with TRPC4 (mouse), co-expressed with 5HT1a in HEK293. The experiment in a line: calcium flux potentiators in TRPC4/5HT1a cells, confirmation, counter-screen for TRPC4 potentiator project, cell-based, second counter screen, HEK293 TRPC4/5HT1a, Fluo-4 (AID 434979;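 active = signal rise over 3 SD above mean of control wells given weak agonist, in both repeats and first screen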). To be noted: Fluo-4 calcium flux, at 10 µM, serotonin added at its EC20 dose; hits give high values.
Test [16] can be described thus: calcium flux activation in mu-opioid HEK293 cells, confirmation, counter-screen for TRPC4 activator project, cell-based, HEK293 mu-opioid receptor line (AID 449723;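 active = hit in primary screen, with calcium signal over 5 SD above buffer well mean in both duplicates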;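 also: counter screen cells carry the mu-opioid receptor alone and lack TRPC4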). To be noted: Fluo-4 calcium fluorescence, at 10 µM; hits give high values.
The nature of test [17]: calcium flux enhancement in mu-opioid HEK293 cells, confirmation, counter-screen for TRPC4 allosteric potentiator project, cell-based, HEK293 mu-opioid receptor line (AID 449724;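 active = calcium signal rise more than 3 SD above the low-dose agonist control mean, in both duplicate plates and the primary screen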;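 also: HEK293 cells carrying mu-opioid receptor only with no TRPC4 channel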). To be noted: Fluo-4 calcium flux, at 10 µM, compound added before EC20 DAMGO stimulus; hits give high values.
Test [18] can be described thus: thallium flux activation in parental CHO cells, counter-screen for KCNQ1 potentiator project (AID 493006;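 active = duplicate-averaged activation above buffer control mean plus 5 SD of those controls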). To be noted: parental CHO-K1 cells, FluxOR thallium flux, at 10 µM; hits give high values. (In general: Counterscreens check selectivity or assay interference.)
Test [19] has as its target Potassium voltage-gated channel subfamily KQT member 1 (Homo sapiens) (UniProt P51787). The experiment in a line: KCNQ1 potassium channel potentiators, confirmation, FluxOR thallium flux, CHO cells, duplicates (AID 493007;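 active = potentiation averaged over duplicate wells exceeding buffer-only control mean by more than 3 SD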;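 also: cells depolarized by a potassium plus thallium sulfate stimulus after compound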). To be noted: KCNQ1 cell line, FluxOR thallium flux fluorescence, at 10 µM; hits give high values, % of reference activator effect, buffer zero.
The target in test [20] is Potassium voltage-gated channel subfamily KQT member 2 (Rattus norvegicus) (UniProt O88943). The experiment in a line: rat KCNQ2 channel potentiation, selectivity assay for KCNQ1 potentiator project, KCNQ2-CHO-K1 cells (AID 493009;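 active = mean duplicate potentiation above the buffer control mean plus 5 SD of buffer wells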;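 also: assay conditions were tuned for KCNQ1 rather than KCNQ2 modulators; signal is max minus min fluorescence divided by baseline after thallium stimulus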). To be noted: FluxOR thallium flux fluorescence, at 10 µM; hits give high values, scaled: buffer 0, activator control 100.

For some of these results: Measured potencies and affinities stand elsewhere. The source made the active and inactive calls.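 The calls were made as follows, unless noted: active = primary screen activator hit with a dose response curve and TRPC4 channel activation at any tested dose; inactive = no activation, no dose response, or not a primary hit.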

Short transient receptor potential channel 4 (Mus musculus), sequence (Q9QUQ5 whole entry, looked up): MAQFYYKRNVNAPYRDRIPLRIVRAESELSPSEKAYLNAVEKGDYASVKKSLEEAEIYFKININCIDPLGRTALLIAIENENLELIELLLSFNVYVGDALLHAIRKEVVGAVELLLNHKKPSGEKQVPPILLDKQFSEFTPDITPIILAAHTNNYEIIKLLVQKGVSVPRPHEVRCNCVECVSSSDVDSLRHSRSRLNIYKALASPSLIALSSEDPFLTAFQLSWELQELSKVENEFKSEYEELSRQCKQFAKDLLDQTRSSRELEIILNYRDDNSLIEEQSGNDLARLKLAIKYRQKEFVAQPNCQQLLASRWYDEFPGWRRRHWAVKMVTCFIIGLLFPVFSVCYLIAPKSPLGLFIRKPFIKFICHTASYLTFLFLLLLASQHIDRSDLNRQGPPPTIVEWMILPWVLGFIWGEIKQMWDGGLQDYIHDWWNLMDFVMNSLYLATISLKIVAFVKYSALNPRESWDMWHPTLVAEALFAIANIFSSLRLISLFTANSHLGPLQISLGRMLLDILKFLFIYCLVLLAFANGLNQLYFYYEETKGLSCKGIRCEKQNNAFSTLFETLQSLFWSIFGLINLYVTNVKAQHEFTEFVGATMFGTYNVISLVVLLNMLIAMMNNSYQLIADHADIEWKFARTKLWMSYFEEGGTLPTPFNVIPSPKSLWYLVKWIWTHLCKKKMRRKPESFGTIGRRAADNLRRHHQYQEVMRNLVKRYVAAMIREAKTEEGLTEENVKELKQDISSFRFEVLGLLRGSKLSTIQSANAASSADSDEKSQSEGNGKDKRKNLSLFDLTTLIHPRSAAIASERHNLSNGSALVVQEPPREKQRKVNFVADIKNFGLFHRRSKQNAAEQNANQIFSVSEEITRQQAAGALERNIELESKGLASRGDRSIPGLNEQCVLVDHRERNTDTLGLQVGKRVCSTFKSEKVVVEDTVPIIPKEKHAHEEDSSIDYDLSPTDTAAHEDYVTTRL
Short transient receptor potential channel 6 (Mus musculus), sequence (Q61143 whole entry, looked up): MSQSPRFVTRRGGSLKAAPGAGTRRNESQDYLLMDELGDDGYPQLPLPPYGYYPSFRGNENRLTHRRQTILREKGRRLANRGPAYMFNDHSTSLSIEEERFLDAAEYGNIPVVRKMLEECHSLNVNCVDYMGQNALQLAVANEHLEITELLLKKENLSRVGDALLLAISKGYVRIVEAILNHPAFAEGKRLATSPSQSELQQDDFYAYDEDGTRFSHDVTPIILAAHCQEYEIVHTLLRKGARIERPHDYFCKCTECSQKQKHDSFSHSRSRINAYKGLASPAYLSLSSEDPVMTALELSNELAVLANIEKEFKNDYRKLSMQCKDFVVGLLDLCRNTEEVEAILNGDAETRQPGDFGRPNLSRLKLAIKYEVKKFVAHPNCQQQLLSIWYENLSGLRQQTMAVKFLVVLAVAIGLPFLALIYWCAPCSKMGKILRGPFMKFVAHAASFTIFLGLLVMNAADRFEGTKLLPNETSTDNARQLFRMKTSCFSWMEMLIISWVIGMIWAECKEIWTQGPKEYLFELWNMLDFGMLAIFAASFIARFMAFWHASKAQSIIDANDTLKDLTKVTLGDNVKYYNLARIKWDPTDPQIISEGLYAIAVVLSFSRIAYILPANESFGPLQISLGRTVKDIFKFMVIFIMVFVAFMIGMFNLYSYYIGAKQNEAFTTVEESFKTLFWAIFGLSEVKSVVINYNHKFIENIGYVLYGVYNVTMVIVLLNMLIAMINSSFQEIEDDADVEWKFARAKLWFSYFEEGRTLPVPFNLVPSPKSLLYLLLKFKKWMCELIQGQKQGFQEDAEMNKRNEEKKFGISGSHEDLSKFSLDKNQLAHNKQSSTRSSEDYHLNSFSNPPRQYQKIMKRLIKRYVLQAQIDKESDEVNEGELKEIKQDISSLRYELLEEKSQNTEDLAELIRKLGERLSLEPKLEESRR
Potassium voltage-gated channel subfamily KQT member 1 (Homo sapiens), sequence (P51787 whole entry, looked up): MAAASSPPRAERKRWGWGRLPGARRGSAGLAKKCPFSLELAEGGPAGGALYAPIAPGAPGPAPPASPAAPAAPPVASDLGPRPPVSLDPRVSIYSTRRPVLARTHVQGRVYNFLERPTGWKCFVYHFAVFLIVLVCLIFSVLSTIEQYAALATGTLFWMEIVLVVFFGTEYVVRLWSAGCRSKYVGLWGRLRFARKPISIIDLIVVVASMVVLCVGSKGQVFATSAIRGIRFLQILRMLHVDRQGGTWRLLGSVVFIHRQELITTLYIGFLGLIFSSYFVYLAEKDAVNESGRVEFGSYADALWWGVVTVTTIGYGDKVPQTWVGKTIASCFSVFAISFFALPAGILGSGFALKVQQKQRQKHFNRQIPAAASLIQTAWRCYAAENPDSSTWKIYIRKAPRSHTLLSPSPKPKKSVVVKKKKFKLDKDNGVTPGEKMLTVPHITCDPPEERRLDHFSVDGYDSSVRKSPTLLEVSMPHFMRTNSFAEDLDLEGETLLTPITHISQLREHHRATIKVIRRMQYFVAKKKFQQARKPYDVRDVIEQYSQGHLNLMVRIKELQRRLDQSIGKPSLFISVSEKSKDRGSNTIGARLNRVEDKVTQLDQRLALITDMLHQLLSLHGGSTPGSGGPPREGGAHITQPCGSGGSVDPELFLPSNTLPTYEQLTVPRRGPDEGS
Potassium voltage-gated channel subfamily KQT member 2 (Rattus norvegicus), sequence (O88943 whole entry, looked up): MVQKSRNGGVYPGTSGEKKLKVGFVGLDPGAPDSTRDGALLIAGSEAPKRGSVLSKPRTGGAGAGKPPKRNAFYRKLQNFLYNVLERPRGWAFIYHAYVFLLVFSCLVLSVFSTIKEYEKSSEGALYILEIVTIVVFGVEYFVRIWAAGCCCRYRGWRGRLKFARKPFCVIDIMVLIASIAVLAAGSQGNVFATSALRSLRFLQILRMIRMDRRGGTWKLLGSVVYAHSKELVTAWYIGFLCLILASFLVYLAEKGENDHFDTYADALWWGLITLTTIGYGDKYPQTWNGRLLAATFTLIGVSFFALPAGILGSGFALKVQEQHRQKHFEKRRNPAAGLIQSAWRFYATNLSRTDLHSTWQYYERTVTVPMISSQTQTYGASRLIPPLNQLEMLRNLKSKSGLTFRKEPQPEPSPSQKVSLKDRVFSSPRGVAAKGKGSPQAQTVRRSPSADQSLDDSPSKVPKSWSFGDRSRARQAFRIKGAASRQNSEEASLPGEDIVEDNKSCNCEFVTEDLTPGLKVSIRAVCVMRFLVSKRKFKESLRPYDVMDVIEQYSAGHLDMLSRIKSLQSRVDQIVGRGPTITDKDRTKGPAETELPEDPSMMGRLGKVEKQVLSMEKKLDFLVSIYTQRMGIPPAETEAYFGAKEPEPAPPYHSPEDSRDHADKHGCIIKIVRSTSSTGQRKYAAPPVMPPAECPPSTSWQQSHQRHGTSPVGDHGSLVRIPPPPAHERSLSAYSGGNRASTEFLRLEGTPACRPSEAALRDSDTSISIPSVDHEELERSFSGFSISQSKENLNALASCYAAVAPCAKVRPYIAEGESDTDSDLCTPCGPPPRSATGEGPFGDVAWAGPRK

Consider `N=c1c(C(=O)NCC2CCCO2)cc2c(=O)n3ccccc3nc2n1Cc1ccc(Cl)cc1` (centres undefined), for which the result in test [1], in test [2], in [3], in [5], in test [6] and in [7] was inactive. Besides, the result in test [8], in test [9], in [10], in test [11], in [12] and in test [13] was inactive. Besides, the outcome in test [14], in [16] and in test [17] was inactive. Besides, the potentiation is 57% (active) in test [4] and 61% (active) in test [15].

As for `c1ccc(C2(CN3CCNC[C@H]3Cc3cccc4ccccc34)CC2)cc1`, the activation in [1] was 161% (active); in test [13], 5.82% (active). The outcome in test [2], in test [3], in [4], in [5], in test [6] and in test [7] was inactive. In addition, the outcome in test [8], in [9], in test [10], in test [11], in test [12] and in test [14] was inactive. For the same compound, the outcome in test [15], in test [16] and in test [17] was inactive.

With `O=C(c1ccccc1F)N1CCN(c2ccc([N+](=O)[O-])cc2-n2cccc2)CC1`, the outcome in test [1], in test [2], in [3], in [5], in [6] and in test [7] was inactive. For the same compound, the outcome in test [8], in test [9], in [10], in test [11], in [12] and in [13] was inactive. Further, the outcome in test [14], in test [16] and in [17] was inactive. Moreover, the potentiation in test [4] was 20% (active); in test [15], 17.1% (active).

Take `COc1ccccc1C(=O)NNC1=C(C(=O)C(F)(F)F)CCC1`: the activation in test [1] was 58% (active); in test [13], 11% (active). Further, the result in test [2], in test [3], in test [4], in test [5], in [6] and in test [7] was inactive. Moreover, the result in test [8], in [9], in [10], in test [11], in [12] and in test [14] was inactive. Moreover, the outcome in test [15], in [16] and in test [17] was inactive.

On to `Cn1ncc(C#N)c1/N=C/N(Cc1ccccc1)Cc1ccccc1`, for which the outcome in [1], in [2], in [3], in test [4], in test [5] and in test [6] was inactive. The outcome in test [7], in [8], in test [9], in test [10], in test [11] and in test [12] was inactive. Besides, the outcome in test [13], in test [14], in test [15], in test [16] and in test [17] was inactive.

Take `CCOC(=O)CC(NC(=O)c1cc2cc(Br)ccc2oc1=O)c1cccc([N+](=O)[O-])c1` (centres undefined): the result in test [1], in test [2], in [3], in [4], in test [5] and in [6] was inactive. The outcome in test [7], in test [8], in test [9], in test [10], in [11] and in test [12] was inactive. The outcome in test [13], in [14], in [16] and in test [17] was inactive. In test [15], the potentiation is 15.9% (active).

`COc1ccc(S(=O)(=O)N2CCCCCC2)cc1C(=O)N(C)Cc1ccc(Cl)cc1Cl`: the outcome in test [1], in test [2], in test [3], in test [5], in test [6] and in [7] was inactive. For the same compound, the result in [8], in test [9], in test [10], in [11], in [12] and in [13] was inactive. Further, the result in test [14] and in [16] was inactive. Moreover, the figures for the potentiation in test [4] and in [15] were 46% (active) and 14.4% (active), respectively. In addition, the activation in test [17] was 2180% (active).

With `CCN(CC)c1ncnc2sc3c(c12)CCC3`, the outcome in [1], in test [2], in [3], in test [4], in test [5] and in test [6] was inactive. The outcome in test [7], in [8], in [9], in test [10], in test [11] and in test [12] was inactive. For the same compound, the outcome in test [13], in test [14], in test [15], in [16], in test [17] and in test [18] was inactive. Also, the outcome in [19] and in [20] was inactive.
